Reference: PubChem BioAssay (NCATS)
Where “and” joins values, the source holds several entries; their conditions need not be identical. Equal values may be shown once. Records with an inconclusive call do not appear. Calls of active or inactive are those of the source. Unless noted, calls come from the whole dose curve; as a rule, active = well fitted curve in the direction sought with a large enough effect; inconclusive = small, poorly fitted or top-dose-only effect, or another doubt; inactive = no such curve, though single readings can be large; an effect the other way counts as inactive or inconclusive.

Key:
[1] = qHTS assay for small molecule disruptors of the mitochondrial membrane potential - 1 hr assay (AID 651754; calls by dose curve; note: % is set by controls: 0 for no effect and ±100 for the full control effect; nearly all actives have a fitted effect of over 35% in size)
How it was run: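 Loss of mitochondrial potential shifts the cationic dye from red mitochondrial aggregates to green cytoplasmic monomers. Cells (HepG2) are treated with compound for 1 hr before a 30 min dye incubation at 37C.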

[2] = qHTS assay for small molecule disruptors of the mitochondrial membrane potential - 5 hr assay (AID 651755; calls by dose curve; note: % is set by controls: 0 for no effect and ±100 for the full control effect; nearly all actives have a fitted effect of over 40% in size)
How it was run: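 Seed HepG2 overnight, add compound, incubate 5 hr at 37C and 5% CO2, stain 30 min with Mito-MPS, then measure monomer (490/535 nm) and aggregate (540/590 nm) fluorescence.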

[3] = target: Tumor necrosis factor (Homo sapiens) (UniProt P01375); assay: qHTS assay to identify small molecules that stimulate Tumor Necrosis Factor-alpha (TNF-alpha) secretion (AID 651757; active = well fitted curve in the direction sought with a large enough effect in the signal ratio; the % refers to the signal ratio; note: 0% is about no effect)
How it was run: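 Human monocytic THP-1 cells are plated, treated with compound and held at 37 C for 17 hrs. Labeled anti-TNF-alpha antibody mixture is then added; after 3 hr at room temperature, TR-FRET signal reports secreted TNF-alpha.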

[4] = qHTS assay to identify small molecules that stimulate interleukin-8 (IL-8) secretion (AID 651758; active = well fitted activation curve with a large enough effect in the signal ratio; the % refers to the signal ratio; note: 0% is about no effect)
How it was run: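 Quantitative HTS in THP-1 monocytic cells at 2000 cells per well, with 16 hrs compound incubation at 37 C. IL-8 in the medium was then quantified by HTRF immunoassay, read after 1-3 hrs at room temperature.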

[5] = qHTS assay for environmental chemicals that activate the Aryl hydrocarbon Receptor (AhR) signaling pathway (AID 651777); conditions: 1A2-DRE human hepatoma cells, luciferase, 24 h; activation: hits give high values; note: % of control where 0% means no effect; nearly all actives have a fitted effect of over 15% in size
How it was run: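 Luminescence read-out: One-Glo added for 30 min at RT after 24 hr compound treatment (37 C, 5% CO2) of human hepatoma cells expressing a DRE/CYP1A2 promoter–luciferase reporter; increased signal indicates AhR activation.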

[6] = target: Nuclear receptor ROR-gamma (Homo sapiens) (UniProt P51449); assay: qHTS assay for small molecule antagonists of the retinoid-related orphan receptor gamma (ROR-gamma) signaling pathway (AID 651802);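 note: CHO cells with doxycycline-induced ROR-gamma expression; series mostly up to about 92 µM; % is set by controls: 0 for no effect and ±100 for the full control effect; nearly all actives have a fitted effect of over 60% in size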
How it was run: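 Steps: cells dispensed; compound or DMSO transferred by pin tool; doxycycline added to induce the ROR response element-driven luciferase; plates held 16hr at 37C; ONE-Glo added and luminescence measured.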

[7] = qHTS assay for small molecule agonists of the antioxidant response element (ARE) signaling pathway measured by Nrf2-dependant transcriptional activity (AID 720636; active = well fitted curve in the direction sought with a large enough effect in the repeat runs; an effect the other way counts as inactive or inconclusive;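 note: HepG2 cells with an ARE-driven luciferase reporter; % of control where 0% means no effect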)
How it was run: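 HepG2 ARE-luc reporter line, 1% dialyzed FBS; 6 hr attachment at 37 C, compound pinned in, 16 hr at 37 C/5% CO2; ONE-Glo, 30 min RT, luminescence read.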

[8] = qHTS assay for small molecule antagonists of the retinoid-related orphan receptor gamma (ROR-gamma) signaling pathway - cell viability counter screen (AID 720652; active = well fitted curve in the direction sought with a large enough effect in the repeat runs; an effect the other way counts as inactive or inconclusive;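 note: CHO reporter cells with doxycycline-induced ROR-gamma expression; series mostly up to about 92 µM; compound exposure lasted 16 hr before ATP read; % is set by controls: 0 for no effect and ±100 for the full control effect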)
How it was run: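 Steps: seed CHO cells bearing TET-inducible ROR and ROR response element-luciferase; rest 5 hr at 37 C; add compound, then doxycycline; incubate 16 hr; add CellTiter-Glo and read luminescence as ATP-based viability.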

[9] = qHTS assay for small molecule agonists of the antioxidant response element (ARE) signaling pathway measured by Nrf2-dependant transcriptional activity - cell viability counter screen (AID 720653; active = well fitted curve in the direction sought with a large enough effect in the repeat runs; an effect the other way counts as inactive or inconclusive; note: % is set by controls: 0 for no effect and ±100 for the full control effect); conditions: ARE-bla HepG2 viability, CellTiter-Glo ATP luminescence, 16 h; hits give low values
How it was run: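 ARE-bla HepG2 cells (2,000/well) rested 5 hrs at 37C/5% CO2, then exposed to compounds in DMSO for 16 hrs. Viability was read in the same wells as intracellular ATP by luminescence, 30 min at room temperature after reagent addition.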

[10] = qHTS assay for cell viability of HEK293 cells (AID 743288); conditions: ATP luminescence (CellTiter-Glo), 18 h, hits give low values; note: % is set by controls: 0 for no effect and ±100 for the full control effect; nearly all actives have a fitted effect of over 50% in size
How it was run: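 Viable-cell counts were inferred from luciferase-based ATP content in HEK293 cells seeded at 2,000/well, pre-incubated ≥5 h, then dosed with DMSO-solubilised compounds for 18 h at 37 C.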

[11] = qHTS assay for cell viability of the p53RE-bla HCT-116 cell line (AID 743292); note: % is set by controls: 0 for no effect and ±100 for the full control effect; nearly all actives have a fitted effect of over 55% in size
How it was run: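 Luminescent ATP quantitation (CellTiter-Glo) served as the viability read-out; reagent was added after 16 h compound exposure at 37 C and read after 30 min at room temperature. Cells: p53RE-bla HCT-116, 4,000 per well.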

[12] = target: Nuclear receptor subfamily 1 group I member 2 (Rattus norvegicus) (UniProt Q9R1A7); assay: qHTS assay for small molecule activators of the rat pregnane X receptor (rPXR) signaling pathway (AID 651751; call rule not given here; note: 0% is about no effect); conditions: rPXR reporter cells, luciferase (One-Glo), 24 h
[13] = qHTS assay for small molecule activators of the human pregnane X receptor (PXR) signaling pathway (AID 720659; call rule not given here; note: 0% is about no effect)
[14] = target: Peroxisome proliferator-activated receptor alpha (Homo sapiens) (UniProt Q07869); assay: qHTS assay for small molecule agonists of the peroxisome proliferator-activated receptor alpha (PPARalpha) signaling pathway (AID 651778); conditions: PathHunter PPARalpha complementation, chemiluminescence, 6 h; hits give high values; note: % of control where 0% means no effect
How it was run: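 Cells plated at 2,000/well and held overnight at 37 C, 5% CO2, then compound added by pin tool for 6 hr; after PathHunter detection reagent and 60 min at room temperature, chemiluminescence from enzyme complementation was read.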

Chain of Nuclear receptor ROR-gamma (Homo sapiens) (P51449 whole entry, looked up): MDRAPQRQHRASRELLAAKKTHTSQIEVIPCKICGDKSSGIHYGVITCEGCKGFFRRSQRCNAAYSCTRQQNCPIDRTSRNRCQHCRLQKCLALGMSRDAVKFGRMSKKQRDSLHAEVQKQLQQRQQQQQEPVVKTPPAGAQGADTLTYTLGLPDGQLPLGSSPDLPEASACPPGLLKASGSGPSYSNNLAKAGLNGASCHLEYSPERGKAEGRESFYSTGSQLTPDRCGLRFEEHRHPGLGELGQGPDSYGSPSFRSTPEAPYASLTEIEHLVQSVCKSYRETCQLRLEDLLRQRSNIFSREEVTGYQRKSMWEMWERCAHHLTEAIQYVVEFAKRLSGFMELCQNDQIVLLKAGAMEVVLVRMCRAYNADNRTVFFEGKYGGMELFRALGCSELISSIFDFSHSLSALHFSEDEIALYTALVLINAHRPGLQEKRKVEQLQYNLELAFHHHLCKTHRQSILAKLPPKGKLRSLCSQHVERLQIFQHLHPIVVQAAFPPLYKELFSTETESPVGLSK
Chain of Nuclear receptor subfamily 1 group I member 2 (Rattus norvegicus) (Q9R1A7 whole entry, looked up): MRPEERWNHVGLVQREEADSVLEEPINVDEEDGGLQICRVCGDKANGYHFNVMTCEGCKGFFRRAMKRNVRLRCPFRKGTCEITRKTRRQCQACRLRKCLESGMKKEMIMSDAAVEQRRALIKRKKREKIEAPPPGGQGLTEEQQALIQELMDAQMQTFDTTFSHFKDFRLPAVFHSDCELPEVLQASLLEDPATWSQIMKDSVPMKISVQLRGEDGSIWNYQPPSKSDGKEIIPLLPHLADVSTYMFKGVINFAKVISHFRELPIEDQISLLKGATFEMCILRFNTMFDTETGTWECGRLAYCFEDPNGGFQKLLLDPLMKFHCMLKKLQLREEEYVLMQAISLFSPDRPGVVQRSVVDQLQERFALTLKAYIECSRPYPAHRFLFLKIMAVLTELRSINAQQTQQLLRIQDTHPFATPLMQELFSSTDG
Chain of Peroxisome proliferator-activated receptor alpha (Homo sapiens) (Q07869 whole entry, looked up): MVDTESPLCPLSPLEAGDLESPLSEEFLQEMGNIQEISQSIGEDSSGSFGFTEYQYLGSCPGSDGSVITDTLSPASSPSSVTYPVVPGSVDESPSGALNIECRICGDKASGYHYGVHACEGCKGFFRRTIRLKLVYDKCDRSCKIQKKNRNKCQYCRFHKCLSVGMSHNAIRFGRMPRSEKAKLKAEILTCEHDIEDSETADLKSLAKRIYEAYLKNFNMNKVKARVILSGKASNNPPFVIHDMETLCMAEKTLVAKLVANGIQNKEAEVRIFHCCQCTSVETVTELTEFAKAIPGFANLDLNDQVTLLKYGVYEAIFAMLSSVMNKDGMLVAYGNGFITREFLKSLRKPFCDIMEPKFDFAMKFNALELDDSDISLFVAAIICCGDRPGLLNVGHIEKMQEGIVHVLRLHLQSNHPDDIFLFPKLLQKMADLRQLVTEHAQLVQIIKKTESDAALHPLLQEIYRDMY
Chain of Tumor necrosis factor (Homo sapiens) (P01375 whole entry, looked up): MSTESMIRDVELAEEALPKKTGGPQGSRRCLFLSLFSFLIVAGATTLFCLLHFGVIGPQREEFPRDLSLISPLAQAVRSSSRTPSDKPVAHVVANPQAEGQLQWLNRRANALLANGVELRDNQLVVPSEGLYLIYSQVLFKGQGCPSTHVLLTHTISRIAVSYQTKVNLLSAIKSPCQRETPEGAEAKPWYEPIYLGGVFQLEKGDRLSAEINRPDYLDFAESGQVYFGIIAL

Cc1cc(C)cc([N+](=O)[O-])c1
inactive: Potency [1] | Potency [2] | Potency [3] | Potency [4] | activation [5] 0.689% | Potency [6] | outcome [7] | Potency [8] | max response [9] -11.8% | max response [10] 1.12% | Potency [11] | max response [12] 1.37% | outcome [13]

Cc1cccc([N+](=O)[O-])c1C(=O)O
inactive: Potency [1] | Potency [2] | Potency [3] | Potency [4] | activation [5] -0.538% | max response [14] 4.5% | Potency [6] | outcome [7] | max response [9] 0.554% | max response [10] -0.404% | Potency [11] | max response [12] 12.6% | outcome [13]

Cc1ccccc1C#N
inactive: Potency [1] | Potency [2] | Potency [3] | Potency [4] | activation [5] 3.69% | max response [14] -1.24% | Potency [6] | outcome [7] | max response [9] -8.58% | max response [10] -0.799% | Potency [11] | max response [12] -0.838% | outcome [13]

ICCc1ccccc1
inactive: Potency [1] | Potency [2] | Potency [3] | Potency [4] | activation [5] 3.65% | Potency [6] | outcome [7] | Potency [8] | max response [9] 3.37% | Potency [11] | max response [12] -1.67% | outcome [13]

C=C(C)C(=O)OCC(C)O (stereo not drawn)
inactive: Potency [1] | Potency [2] | Potency [3] | Potency [4] | activation [5] 0.365% | max response [14] -1.16% | Potency [6] | outcome [7] | max response [9] 7.34% | max response [10] -4.55% | Potency [11] | max response [12] -4.2% | outcome [13]

CCCCCCCCC/C=C/CC1CC(=O)OC1=O (stereo not drawn)
inactive: Potency [1] | Potency [2] | Potency [3] | Potency [4] | activation [5] 0.696% | max response [14] 0.153% | outcome [7] | Potency [8] | max response [9] -4.85% | max response [12] -1.93% | outcome [13]

CCCCCNCCCCC
inactive: Potency [1] | Potency [2] | Potency [3] | Potency [4] | activation [5] 0.294% and -0.372% | Potency [6] | outcome [7] | Potency [8] | max response [9] -0.347% and -3.31% | max response [10] 0.935% and 1.64% | Potency [11] | max response [12] 7.61% and 1.33% | outcome [13]

Cc1ccc(C)cc1
inactive: Potency [1] | Potency [2] | Potency [3] | Potency [4] | activation [5] 0.01% | max response [14] -4.74% | Potency [6] | outcome [7] | Potency [8] | Potency [11] | max response [12] 0.288% | outcome [13]

CC1CCC2CC1C2(C)C (stereo not drawn)
inactive: Potency [1] | Potency [2] | Potency [3] | Potency [4] | activation [5] -0.275% | max response [14] -3.48% | Potency [6] | outcome [7] | max response [9] 1.21% | Potency [11] | max response [12] -2.72% | outcome [13]

O=[N+]([O-])c1ccccc1CCO
inactive: Potency [1] | Potency [2] | Potency [3] | activation [5] 0.213% | max response [14] -1.29% | Potency [6] | outcome [7] | Potency [8] | max response [9] -3.69% | max response [12] 5.68% | outcome [13]

CC(C)Cc1nccs1
inactive: Potency [1] | Potency [2] | Potency [3] | Potency [4] | activation [5] 1% | Potency [6] | outcome [7] | max response [9] 25.9% | max response [10] -11.2% | max response [12] 7.57% | outcome [13]

O=C(Cl)c1cccc([N+](=O)[O-])c1
inactive: Potency [1] | Potency [2] | Potency [3] | Potency [4] | max response [14] -2.24% | Potency [6] | outcome [7] | Potency [8] | max response [9] -1.32% | max response [10] -15.1% | Potency [11] | max response [12] -6.23% | outcome [13]

c1ccc2c(c1)Oc1ccccc1S2
inactive: Potency [1] | Potency [2] | Potency [3] | Potency [4] | Potency [6] | outcome [7] | Potency [8] | max response [9] 6.9% | max response [10] 0.655% | Potency [11] | max response [12] -3.68% | outcome [13]

C=CC(=O)NC(C)C
inactive: Potency [1] | Potency [2] | Potency [3] | Potency [4] | activation [5] -0.429% | max response [14] -6.08% | outcome [7] | max response [9] -7.91% | max response [10] -0.14% | Potency [11] | max response [12] 3.94% | outcome [13]

O=C(O)/C=C/C(=O)O
inactive: Potency [1] | Potency [2] | Potency [3] | Potency [4] | Potency [6] | outcome [7] | max response [9] 17.2% | max response [10] -0.445% | Potency [11] | max response [12] 2.11% | outcome [13]

O=C1OC(=O)c2c(Br)c(Br)c(Br)c(Br)c21
inactive: Potency [1] | Potency [2] | Potency [3] | Potency [4] | activation [5] -1.58% and 0.554% | max response [14] 0.713% and 0.326% | outcome [7] | Potency [8] | max response [9] -8.33% and -1.37% | max response [10] 2.2% and -6.24% | Potency [11] | max response [12] -2.83% and 0.309% | outcome [13]

CC1(N)CCC(C(C)(C)N)CC1 (stereo not drawn)
inactive: Potency [1] | Potency [2] | Potency [3] | Potency [4] | activation [5] -0.642% | max response [14] 0.74% | Potency [6] | outcome [7] | max response [9] 1.22% | max response [10] 3.33% | Potency [11] | max response [12] 1.15% | outcome [13]
